Experimental data: PubChem BioAssay (EPA / NIEHS)
Activity calls are given as the source filed them. How the source made its calls: active means hit-call score of the fitted dose curve at least 0.9, where 1 is the maximum; inactive means score below 0.9.

Assay: CCTE_Shafer_MEA_acute_cross_correlation_HWHM: CCTE's Neural Acute Assay for Cross Correlation at Half Width at Half Maximum, Shafer Lab (AID 2284026);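 further: percent change per well from pre-dose baseline in spike cross-correlogram half width; hits are a decrease in cross-correlogram half width relative to DMSO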;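 on outcome: spontaneous network firing of rat primary cortical neurons on multiwell microelectrode arrays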
How it was run: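 Read-out: half width at half maximum of action-potential cross-correlogram, percent change versus pre-treatment baseline, fitted in loss direction against DMSO. Rat cortical cultures, DIV 13 or 15, dosed 0.03-40 uM, 40-min recordings at 37 C.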
For `OC(CCl)CCl`, the outcome was “inactive”. For `OCc1ccccc1`, the outcome was “inactive”. With `Cc1ncc([C@@H](CCCCCCc2ccc3c(n2)NCCC3)CC(=O)O)cn1` the outcome was “inactive”. In the case of `COCc1nnc(-c2ccc[n+]([O-])c2)n1-c1c(Cl)c(Cl)cc2[nH]c(=O)c(=O)[nH]c12`, the AC50 is reported as 8.51 µM (active). In the case of `O=S(=O)(O)c1ccc(N=Nc2c(O)ccc3cc(S(=O)(=O)O)ccc23)cc1`, the outcome is reported as “inactive”. In the case of `CCCc1ccccc1`, the outcome is reported as “inactive”. In the case of `Cn1c(=O)c2[nH]cnc2n(C)c1=O`, the outcome is reported as “inactive”. For `CC[C@H](C)C(=O)O[C@H]1C[C@H](O)C=C2C=C[C@H](C)[C@H](CC[C@@H](O)C[C@@H](O)CC(=O)O)[C@H]21`, the outcome was “inactive”. For `CC(C)C(=O)Nc1ccc([N+](=O)[O-])c(C(F)(F)F)c1`, the AC50 was 5.73 µM (active). For `CCCCC(CC)C(=O)OCCOCCOCCOC(=O)C(CC)CCCC` (stereo not given), the outcome was “inactive”. For `C=CCc1cc(S(=O)(=O)c2ccc(O)c(CC=C)c2)ccc1O`, the outcome was “inactive”. For `CCc1ccc(O)c(C(C)(C)C)c1`, the outcome was “inactive”. In the case of `c1ccc(C(O[C@@H]2CCCN(CCc3ccc4c(c3)OCO4)C2)c2ccccc2)cc1`, the outcome is reported as “inactive”. In the case of `COc1cc2c(c(OC)c1OC)-c1ccc(OC)c(=O)cc1[C@@H](NC(C)=O)CC2`, the outcome is reported as “inactive”. For `CCCCCCCC/C=C\CCCCCCCC(=O)OC[C@@H](O)[C@H]1OC[C@H](O)[C@H]1O`, the outcome was “inactive”. With `COc1cc(C(C)C)c2c(c1)S(=O)(=O)N(COc1cc(=O)n3cccc(OCCN4CCCCC4)c3n1)C2=O` the AC50 was 7.59 µM (active). For `c1ccc2cc3ccccc3cc2c1`, the outcome was “inactive”.

Assay: CCTE_Shafer_MEA_acute_synchrony_index: CCTE's Neural Acute Assay for Synchrony, Shafer Lab (AID 2284027);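 further: network synchrony index of spontaneous spiking in primary rat cortical neurons on MEAs; fitted for loss of signal so actives lower synchrony relative to DMSO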
How it was run: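 Primary rat cortical neurons on 16-electrode MEA wells were recorded 40 min at baseline (DIV 13 or 15) and 40 min after compound (0.03-40 uM) at 37 C. Synchrony index (0-1) expressed as percent change from baseline, versus DMSO.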
For `OC(CCl)CCl`, the outcome was “inactive”. With `OCc1ccccc1` the outcome was “inactive”. For `Cc1ncc([C@@H](CCCCCCc2ccc3c(n2)NCCC3)CC(=O)O)cn1`, the outcome was “inactive”. For `COCc1nnc(-c2ccc[n+]([O-])c2)n1-c1c(Cl)c(Cl)cc2[nH]c(=O)c(=O)[nH]c12`, the AC50 was 14.7 µM (active). With `CCCCCCCC1CCC(=O)O1` (stereo not given) the outcome was “inactive”. With `O=S(=O)(O)c1ccc(N=Nc2c(O)ccc3cc(S(=O)(=O)O)ccc23)cc1` the outcome was “inactive”. In the case of `CCCc1ccccc1`, the outcome is reported as “inactive”. For `Cn1c(=O)c2[nH]cnc2n(C)c1=O`, the outcome was “inactive”. With `CC[C@H](C)C(=O)O[C@H]1C[C@H](O)C=C2C=C[C@H](C)[C@H](CC[C@@H](O)C[C@@H](O)CC(=O)O)[C@H]21` the outcome was “inactive”. In the case of `CC(C)C(=O)Nc1ccc([N+](=O)[O-])c(C(F)(F)F)c1`, the outcome is reported as “inactive”. For `CCCCC(CC)C(=O)OCCOCCOCCOC(=O)C(CC)CCCC` (stereo not given), the outcome was “inactive”. For `C=CCc1cc(S(=O)(=O)c2ccc(O)c(CC=C)c2)ccc1O`, the outcome was “inactive”. In the case of `CCc1ccc(O)c(C(C)(C)C)c1`, the outcome is reported as “inactive”. With `c1ccc(C(O[C@@H]2CCCN(CCc3ccc4c(c3)OCO4)C2)c2ccccc2)cc1` the outcome was “inactive”. With `COc1cc2c(c(OC)c1OC)-c1ccc(OC)c(=O)cc1[C@@H](NC(C)=O)CC2` the outcome was “inactive”. For `CCCCCCCC/C=C\CCCCCCCC(=O)OC[C@@H](O)[C@H]1OC[C@H](O)[C@H]1O`, the outcome was “inactive”. With `COc1cc(C(C)C)c2c(c1)S(=O)(=O)N(COc1cc(=O)n3cccc(OCCN4CCCCC4)c3n1)C2=O` the AC50 was 7.39 µM (active). With `c1ccc2cc3ccccc3cc2c1` the outcome was “inactive”.
